The text below walks through data of PubChem BioAssay (NCATS).

“And” between values parts separate entries of the source, which are not always exact repeats. Equal entries are not always repeated. Inconclusive results are not listed. Where a call stands in place of a potency, no number is given. The source made the active and inactive calls. Calls follow the shape of the dose curve; as a rule, active = well fitted curve in the direction sought with a large enough effect in the repeat runs; inconclusive = weak or mixed curves; inactive = no such curve, though single readings can be large; an effect the other way counts as inactive or inconclusive.
Also: nearly all actives have a fitted effect of over 55% in size.
Potency is read from the fitted curve at half-maximal effect.

Cytochrome P450 2C9 (Homo sapiens), sequence (P11712 whole entry, looked up): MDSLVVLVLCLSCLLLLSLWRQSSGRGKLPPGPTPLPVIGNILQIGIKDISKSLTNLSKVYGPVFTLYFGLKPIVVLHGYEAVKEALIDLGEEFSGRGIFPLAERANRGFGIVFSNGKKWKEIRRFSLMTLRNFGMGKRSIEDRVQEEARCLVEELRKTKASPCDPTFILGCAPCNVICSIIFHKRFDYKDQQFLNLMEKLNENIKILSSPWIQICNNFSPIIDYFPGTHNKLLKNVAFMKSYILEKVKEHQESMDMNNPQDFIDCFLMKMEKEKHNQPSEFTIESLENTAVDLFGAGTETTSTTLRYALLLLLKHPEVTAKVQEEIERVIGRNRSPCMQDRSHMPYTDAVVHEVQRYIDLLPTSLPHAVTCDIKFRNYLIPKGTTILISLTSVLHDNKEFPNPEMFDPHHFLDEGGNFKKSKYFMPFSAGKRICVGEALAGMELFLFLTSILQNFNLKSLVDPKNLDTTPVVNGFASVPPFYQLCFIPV
Cytochrome P450 2D6 (Homo sapiens), sequence (P10635 whole entry, looked up): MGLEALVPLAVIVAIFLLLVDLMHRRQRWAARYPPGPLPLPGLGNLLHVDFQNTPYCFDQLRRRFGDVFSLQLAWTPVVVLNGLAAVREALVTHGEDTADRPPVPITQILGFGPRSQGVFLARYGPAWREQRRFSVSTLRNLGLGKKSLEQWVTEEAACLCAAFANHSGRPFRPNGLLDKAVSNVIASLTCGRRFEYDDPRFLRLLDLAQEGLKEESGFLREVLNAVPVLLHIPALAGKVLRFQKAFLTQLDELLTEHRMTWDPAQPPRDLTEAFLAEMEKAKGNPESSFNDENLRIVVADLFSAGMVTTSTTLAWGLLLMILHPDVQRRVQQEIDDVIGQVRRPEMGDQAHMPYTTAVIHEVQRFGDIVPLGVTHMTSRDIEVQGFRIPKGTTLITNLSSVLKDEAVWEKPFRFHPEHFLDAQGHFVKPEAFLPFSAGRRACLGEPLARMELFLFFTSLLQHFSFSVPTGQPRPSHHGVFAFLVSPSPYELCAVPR

One experiment addresses Cytochrome P450 2D6 (Homo sapiens) (UniProt P10635). Briefly: Cytochrome P450 family 2 subfamily D member 6 (CYP2D6) small molecule antagonists: luciferase biochemical (cell-free) qHTS assay (AID 1645840). Conditions: P450-Glo CYP2D6 enzyme, luciferin luminescence, 1 h; series mostly up to 57.4 µM. In outline:
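P450-Glo CYP2D6 system: proluciferin substrate converted by enzyme to luciferin, read by luminescence proportional to activity. Enzyme-substrate mix with compound 10 min at room temperature, then NADPH regeneration 1 h before detection reagent.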
A general note: In qHTS, concentration-response curves come from the screen itself.
For `c1ccc2c(c1)OCC(C1=NCCN1)O2` (stereo unspecified), the Potency is 19500 nM (active).

`Oc1ccc(Cl)cc1Cc1ccccc1`: the Potency is 29400 nM (active).

Take `C[C@H]1O[C@@H](O[C@H]2[C@@H](O)C[C@H](O[C@H]3[C@@H](O)C[C@H](O[C@H]4CC[C@@]5(C)[C@H](CC[C@@H]6[C@@H]5CC[C@]5(C)[C@@H](C7=CC(=O)OC7)CC[C@]65O)C4)O[C@@H]3C)O[C@@H]2C)C[C@H](O)[C@@H]1O`: the Potency entry was “inactive”.

Take `CCC(=O)C(CC(C)N(C)C)(c1ccccc1)c1ccccc1` (stereo unspecified): the Potency was 898 nM (active).

For `C[C@@H]1O[C@@H](O[C@H]2C[C@@H](O)[C@]3(CO)[C@H]4[C@H](O)C[C@]5(C)[C@@H](C6=CC(=O)OC6)CC[C@]5(O)[C@@H]4CC[C@]3(O)C2)[C@H](O)[C@H](O)[C@H]1O`, the Potency entry was “inactive”.

Turning to `Clc1ccc(CCC(Cn2ccnc2)Sc2c(Cl)cccc2Cl)cc1` (stereo unspecified), the Potency is 550 nM (active).

In the case of `Clc1ccc(COC(Cn2ccnc2)c2ccc(Cl)cc2Cl)cc1` (stereo unspecified), the Potency was 219 nM (active).

Regarding `CO[C@]12CC[C@@]3(C[C@@H]1[C@](C)(O)C(C)(C)C)[C@@H]1Cc4ccc(O)c5c4[C@@]3(CCN1CC1CC1)[C@H]2O5`, the Potency is 353 nM (active).

As to `C=C(C)[C@H]1Cc2c(ccc3c2O[C@@H]2COc4cc(OC)c(OC)cc4[C@@H]2C3=O)O1`, the Potency entry is “inactive”.

In the case of `C=C1C[C@@H]2[C@H](CC[C@]3(C)C(=O)CC[C@@H]23)[C@@]2(C)C=CC(=O)C=C12`, the Potency entry was “inactive”.

With `CNC(=O)c1ccc(N2C(=S)N(c3ccc(C#N)c(C(F)(F)F)c3)C(=O)C23CCC3)cc1F`, the Potency entry is “inactive”.

Regarding `CNC(=O)N1N=C(c2ccc(N)cc2)c2cc3c(cc2CC1C)OCO3` (stereo unspecified), the Potency entry was “inactive”.

With `CC(CCc1ccccc1)NC(C)C(O)c1ccc(O)cc1` (stereo unspecified), the Potency is 195 nM (active).

In the case of `Cc1sc2c(c1C)C(c1ccc(Cl)cc1)=N[C@@H](CC(=O)OC(C)(C)C)c1nnc(C)n1-2`, the Potency entry is “inactive”.

For the compound `Cn1cc(C2=C(c3cn(C4CCN(Cc5ccccn5)CC4)c4ccccc34)C(=O)NC2=O)c2ccccc21`, the Potency result was “inactive”.

Another experiment has as its target Cytochrome P450 2C9 (Homo sapiens) (UniProt P11712). In words: Cytochrome P450 family 2 subfamily C member 9 (CYP2C9) small molecule antagonists: luciferase biochemical (cell-free) qHTS assay (AID 1645842). Conditions: P450-Glo CYP2C9 enzyme assay, luciferin luminescence; series mostly up to 57.4 µM. In outline: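 P450-Glo CYP2C9 system: proluciferin substrate with enzyme in mix containing 0.4% BSA, 10 min at room temperature, then NADPH regeneration solution added and incubated 1 h at 37C. Detection reagent stopped reaction; luminescence read after 20 min as RLU.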
Regarding `c1ccc2c(c1)OCC(C1=NCCN1)O2` (stereo unspecified), the Potency result was “inactive”.

`Oc1ccc(Cl)cc1Cc1ccccc1`: the Potency is 9.31 µM (active) and 12.3 µM (active).

`C[C@H]1O[C@@H](O[C@H]2[C@@H](O)C[C@H](O[C@H]3[C@@H](O)C[C@H](O[C@H]4CC[C@@]5(C)[C@H](CC[C@@H]6[C@@H]5CC[C@]5(C)[C@@H](C7=CC(=O)OC7)CC[C@]65O)C4)O[C@@H]3C)O[C@@H]2C)C[C@H](O)[C@@H]1O`: the Potency entry is “inactive”.

In the case of `CCC(=O)C(CC(C)N(C)C)(c1ccccc1)c1ccccc1` (stereo unspecified), the Potency result is “inactive”.

With `C[C@@H]1O[C@@H](O[C@H]2C[C@@H](O)[C@]3(CO)[C@H]4[C@H](O)C[C@]5(C)[C@@H](C6=CC(=O)OC6)CC[C@]5(O)[C@@H]4CC[C@]3(O)C2)[C@H](O)[C@H](O)[C@H]1O`, the Potency result was “inactive”.

As for `Clc1ccc(CCC(Cn2ccnc2)Sc2c(Cl)cccc2Cl)cc1` (stereo unspecified), the Potency was 0.0123 µM (active).

On to `C=C(C)[C@H]1Cc2c(ccc3c2O[C@@H]2COc4cc(OC)c(OC)cc4[C@@H]2C3=O)O1`, for which the Potency was 6.17 µM (active).

Consider `CN1C[C@H](CNC(=O)OCc2ccccc2)C[C@@H]2c3cccc4c3c(cn4C)C[C@H]21`, for which the Potency entry was “inactive”.

As for `CC(CCc1ccccc1)NC(C)C(O)c1ccc(O)cc1` (stereo unspecified), the Potency entry is “inactive”.

For the compound `Cc1sc2c(c1C)C(c1ccc(Cl)cc1)=N[C@@H](CC(=O)OC(C)(C)C)c1nnc(C)n1-2`, the Potency is 10.7 µM (active).

`Cn1cc(C2=C(c3cn(C4CCN(Cc5ccccn5)CC4)c4ccccc34)C(=O)NC2=O)c2ccccc21`: the Potency is 3.09 µM (active).
